{
  "source": "PubChem BioAssay (Tox21)",
  "note": "Inconclusive results are not listed. Active and inactive are the calls of the source. Calls come from the whole dose curve; as a rule, active = well fitted cell-killing curve with a large enough effect in the repeat runs; inconclusive = weak or mixed curves, or effect the other way; inactive = flat fitted curve, though single readings scatter. % is set by controls: 0 for no effect and ±100 for the full control effect; potency is the fitted concentration of half-maximal effect.",
  "data": [
    {"experiment": "Nuclear factor erythroid 2-related factor 2/antioxidant responsive element (Nrf2/ARE) small molecule agonists: qHTS cell viability counter screen in human keratinocytes (AID 1919968); note: nearly all actives have a fitted effect of over 55% in size", "conditions": "KeratinoSens HaCaT ARE cells viability, CellTiter-Fluor, 24 h; series mostly up to 92.4 µM; activity change, negative = cytotoxicity: at the top concentration", "from_the_text": "U.S. Tox21 Program National Center for Advancing Translational Sciences [NCATS] Division of Preclinical Innovation [DPI] U.S. Environmental Protection Agency [EPA] National Institutes of Environmental Health Sciences [NIEHS] National Toxicology Program [NTP] U.S. Food and Drug Administration [FDA] Tox21 Assay Overview: Oxidative stress has been implicated in the pathogenesis of a variety of diseases ranging from cancer to neurodegeneration. The antioxidant response element (ARE) signaling pathway plays an important role in the amelioration of oxidative stress. The KeratinoSens (Givaudan, Switzerland) is an in vitro test method which quantifies luciferase induction as a measure of activation of Keap1-Nrf2-antioxidationt/electrophile response element (ARE) dependant pathway in HaCaT human keratinocytes stably transfected with a selectable plasmid. The KeratinoSens assay is a cell-based assay with a reporter cell line to detect potential skin sensitizers by their ability to induce the Nrf2/ARE-response. The activation of the report gene under culture conditions can be detected by ONE-Glo Luciferase Assay System (Promega, Madison, WI). This cell line has been used to screen the Tox21 10K compound library to identify agonists that induce oxidative stress. The cytotoxicity of the Tox21 compound library against the KS-ARE cell line was tested in parallel by measuring the cell viability using CellTiter- Fluor assay system (Promega, Madison, WI) in the same wells.\nTox21 Assay Protocol Summary: HaCaT derived cell line KeratinoSens were dispensed at 1,500 cells/5uL/well in 1536-well white wall/solid bottom plates using a Multidrop Combi (ThermoFisher Scientific, Waltham, MA) dispenser. After the assay plates were incubated at 37 C/5% CO2 for 5 h, 23 nL of compounds dissolved in DMSO, positive controls or DMSO only was transferred to the assay plate by a pintool workstation (Kalypsys, San Diego, CA). The plates were incubated at 37 C/5% CO2 for 23 h, followed by addition of 1uL/well of CellTiter-Fluor reagent into the assay plates using a Flying Reagent Dispenser (Aurora Discovery, San Diego, CA) for cell viability readout that measures cytotoxicity. After 1 h incubation at 37 C/5% CO2 the fluorescence intensity was measured using a ViewLux (PerkinElmer, Shelton, CT) plate reader.", "values": [
      {"smiles": "c1ccc(C2CC2)c(OCC2=NCCN2)c1", "activity change, negative = cytotoxicity": "11.3% [at 42.5 µM] (inactive)"},
      {"smiles": "CC(Cl)C(C)Cl", "note": "(stereo not given)", "activity change, negative = cytotoxicity": "-0.748% (inactive)"},
      {"smiles": "CO/N=C(/C1=NOCCO1)c1ccccc1Oc1ncnc(Oc2ccccc2Cl)c1F", "activity change, negative = cytotoxicity": "0.805% (inactive)"},
      {"smiles": "Nc1c(Cl)c(Cl)c(Cl)c(Cl)c1Cl", "activity change, negative = cytotoxicity": "2.56% (inactive)"},
      {"smiles": "C[CH2][Hg][N]1C(=O)C2C(C1=O)C1(Cl)C(Cl)=C(Cl)C2(Cl)C1(Cl)Cl", "note": "(stereo not given)", "Potency": "5.17 µM (active)"},
      {"smiles": "CN(N=O)c1ccc([N+](=O)[O-])cc1", "activity change, negative = cytotoxicity": "-11.6% (inactive)"},
      {"smiles": "CCO[C@H]1O[C@@H]2OC3(C)CC[C@H]4[C@H](C)CC[C@@H]([C@H]1C)[C@@]24OO3", "activity change, negative = cytotoxicity": "2.02% [at 42.5 µM] (inactive)"},
      {"smiles": "CCc1ccc(C(=O)NN(C(=O)c2cc(C)cc(C)c2)C(C)(C)C)cc1", "activity change, negative = cytotoxicity": "21.1% (inactive)"},
      {"smiles": "N=C(N)[Se]", "activity change, negative = cytotoxicity": "-17.2% (inactive)"},
      {"smiles": "CCCCCOC(=O)c1ccccc1C(=O)OCCCCC", "activity change, negative = cytotoxicity": "18.6% (inactive)"},
      {"smiles": "CC1(C)C(/C=C(\\Cl)C(F)(F)F)C1C(=O)OC(C#N)c1cccc(Oc2ccccc2)c1", "note": "(stereo not given)", "activity change, negative = cytotoxicity": "19.5% (inactive)"},
      {"smiles": "CCOP(=S)(OCC)SCSCC", "activity change, negative = cytotoxicity": "-3.39% (inactive)"},
      {"smiles": "O=C1C=CC(=O)c2ccccc21", "Potency": "15.4 µM (active)"},
      {"smiles": "CN(C)C(=S)[S-].CN(C)C(=S)[S-].[Cu+2]", "Potency": "0.297 µM (active)"},
      {"smiles": "C[C@]12CC[C@H]3[C@@H](CCC4=CC(=O)CC[C@@H]43)[C@@H]1CC[C@@H]2OC(=O)CCc1ccco1", "activity change, negative = cytotoxicity": "4.33% [at 42.5 µM] (inactive)"},
      {"smiles": "BrCCCCBr", "activity change, negative = cytotoxicity": "2.98% (inactive)"},
      {"smiles": "O=C1OC(CCN2CCCCC2)OC1(c1ccccc1)c1ccccc1", "note": "(stereo not given)", "activity change, negative = cytotoxicity": "3.47% [at 42.5 µM] (inactive)"},
      {"smiles": "ClCCCCCCCl", "activity change, negative = cytotoxicity": "12.2% (inactive)"},
      {"smiles": "O=C(NC(O)C(Cl)(Cl)Cl)NC(O)C(Cl)(Cl)Cl", "note": "(stereo not given)", "activity change, negative = cytotoxicity": "-0.0452% [at 42.5 µM] (inactive)"},
      {"smiles": "CC1(C)CN=C(NN=C(/C=C/c2ccc(C(F)(F)F)cc2)/C=C/c2ccc(C(F)(F)F)cc2)NC1", "Potency": "12.2 µM (active)"},
      {"smiles": "Cc1cccc(C)c1NC1=NCCCS1", "activity change, negative = cytotoxicity": "-0.982% [at 42.5 µM] (inactive)"},
      {"smiles": "O=[N+]([O-])c1cc(Cl)c(Cl)cc1Cl", "activity change, negative = cytotoxicity": "-0.648% (inactive)"},
      {"smiles": "O=C(O)COc1nc(Cl)c(Cl)cc1Cl", "activity change, negative = cytotoxicity": "-7.96% (inactive)"},
      {"smiles": "CCCCc1c(C)nc(NCC)nc1OS(=O)(=O)N(C)C", "activity change, negative = cytotoxicity": "10.4% (inactive)"},
      {"smiles": "C=CCOC(=O)C(C)(C)OC(=O)c1cc(-n2c(=O)cc(C(F)(F)F)n(C)c2=O)ccc1Cl", "activity change, negative = cytotoxicity": "-4.92% (inactive)"},
      {"smiles": "COc1ccc2[nH]cc(CCN(C(C)C)C(C)C)c2c1", "activity change, negative = cytotoxicity": "0.0773% (inactive)"},
      {"smiles": "C=CC(C)(CCC=C(C)C)OC(=O)c1ccccc1N", "note": "(stereo not given)", "activity change, negative = cytotoxicity": "-0.102% (inactive)"},
      {"smiles": "O=C1C[C@@H]2OCC=C3CN4CC[C@]56c7ccccc7N1[C@H]5[C@H]2[C@H]3C[C@H]46", "activity change, negative = cytotoxicity": "-0.404% [at 42.5 µM] (inactive)"},
      {"smiles": "CC(C)(C)NCC(O)c1cc(Cl)c(N)c(C(F)(F)F)c1", "note": "(stereo not given)", "activity change, negative = cytotoxicity": "-0.0817% [at 42.5 µM] (inactive)"},
      {"smiles": "Cc1nc(N)nc(N)n1", "activity change, negative = cytotoxicity": "-0.87% (inactive)"},
      {"smiles": "C[C@H](N)[C@H](O)c1ccc(O)c(O)c1", "activity change, negative = cytotoxicity": "-4.41% [at 42.5 µM] (inactive)"},
      {"smiles": "CCCCc1ccccc1", "activity change, negative = cytotoxicity": "3.65% (inactive)"},
      {"smiles": "CCC[CH2][Sn]([CH2]CCC)([CH2]CCC)[O][Sn]([CH2]CCC)([CH2]CCC)[CH2]CCC", "Potency": "0.533 µM (active)"},
      {"smiles": "CN/C(=N\\[N+](=O)[O-])NCC1CCOC1", "note": "(stereo not given)", "activity change, negative = cytotoxicity": "-0.0454% (inactive)"},
      {"smiles": "CCOP(=S)(OCC)Oc1ncn(-c2ccccc2)n1", "activity change, negative = cytotoxicity": "4.56% (inactive)"},
      {"smiles": "O=C(Cc1ccccc1)OCCc1ccccc1", "activity change, negative = cytotoxicity": "0.897% (inactive)"},
      {"smiles": "Clc1cc(C(Cl)(Cl)Cl)cnc1Cl", "activity change, negative = cytotoxicity": "-1.57% (inactive)"},
      {"smiles": "CCC1(C2=NCCN2)Cc2ccccc2O1", "note": "(stereo not given)", "activity change, negative = cytotoxicity": "2.67% [at 42.5 µM] (inactive)"},
      {"smiles": "CC(=O)[O-].CC(=O)[O-].[Co+2]", "activity change, negative = cytotoxicity": "1.13% (inactive)"},
      {"smiles": "CNC(=O)Oc1cc(C)c(N(C)C)c(C)c1", "activity change, negative = cytotoxicity": "-10% (inactive)"}
    ]}
  ]
}
